These results are taken from PubChem BioAssay AID493085 (Broad Institute, 2011).

The whole screen tested about 2,400 compounds, of which about 360 (15%) were called active. About 5% were inconclusive and are not listed. A selection follows. Measured potencies and affinities stand elsewhere. A number with no mark means an inactive call.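 How the source made its calls: active means falling-signal curve with half-maximal concentration at or below ten times the top tested dose; inconclusive means flat fit at 30 to 70% inhibition, or poor fit; inactive means signal rise, flat within 30%, or potency beyond limit.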

The nature of this assay: Tet-On RFP internal-standard readout, HSF1 screen, dose response, cell-based, NIH3T3 R4, HSE-GFP and Tet-On RFP, cherry-pick, set 3 (AID 493085).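 Further: cells heat shocked 2 h at 42 °C with doxycycline to induce reporters; 0% = neutral control wells and -100% = didemnin B control at 400 nM.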 The settings on record: NIH3T3 R4 HSE-GFP/Tet-RFP reporter, fluorescence, 48 h; series mostly up to 19.5 µM; activity change, negative = inhibition: at the top concentration.
In the case of `COc1cc2cc(CN(C(=O)NC3CCCCC3)C3CCCC3)c(=O)[nH]c2cc1OC`, the “activity change, negative = inhibition” value is -6.25%.

In the case of `COc1ccc(/C=N/NC(=O)CN(C)S(=O)(=O)c2ccc(NC(C)=O)cc2)cc1`, the “activity change, negative = inhibition” value is 0.548%. With `CCOC(=O)c1c(C)n(C)c2ccc(OC)c(NC(=O)CN3CCSCC3)c12`, the “activity change, negative = inhibition” value is 9.61%. In the case of `COc1ccc(C(=O)C2CCCN(Cc3ccc(NC(C)=O)cc3)C2)cc1OC` (stereo unspecified), the “activity change, negative = inhibition” value was -0.992%.

In the case of `Nc1nc(Cl)nc2c1ncn2C1CC(O)C(CO)O1` (stereo unspecified), the “activity change, negative = inhibition” value is -2.61%. For `Cc1oc(-c2cc3c(cc2Cl)OCO3)nc1CN1CCCC1c1ccc(F)cc1` (stereo unspecified), the “activity change, negative = inhibition” value is 1.85%. The result for `Cc1c(Cl)cccc1NC(=O)CS(=O)(=O)c1ccccc1` reads 11.7%. The result for `CC(C)n1cc(/C=N/Nc2ccc(C(=O)O)cc2)c2ccccc21` reads -12%.

For the compound `CCOC(=O)N1CCN(C(=O)C2CCN(Cc3ccc(OC)cc3OC)CC2)CC1`, the “activity change, negative = inhibition” value was 3%. The result for `COc1cccc(-c2cccc(NC(=O)C3CCN(Cc4ccon4)CC3)c2)c1` reads -3.89%.

For `Cc1ccnc(NS(=O)(=O)c2ccc(NC(=O)COc3ccccc3)cc2)n1`, the “activity change, negative = inhibition” value was 5.48%. The result for `Cc1nc(C(=O)NNC(=O)c2cccc(Cl)c2)c(C(F)(F)F)o1` reads 5.05%; that for `O=C(Cc1ccccc1)Nc1nc2ccccc2s1`, 0.496%. Next, `O=C(COc1ccccc1C(=O)O)Nc1ccc(SC(F)F)cc1`: -6.52%; `N/C(CC(=O)Nc1ccc(F)cc1)=N\O`: -0.505%; `Cc1ccccc1C(=O)Nc1nnc(CC(=O)N/N=C/c2ccco2)s1`: 25.1%. The result for `Cc1cc(C)nc(NC(=O)COc2cc(Cl)cc(Cl)c2)n1` reads -6.63%; that for `COc1cccc(CC(=O)N[C@@H](CCSC)c2nc3ccccc3[nH]2)c1`, -6.15%. For the compound `CCOc1ccc(N=C(NN)c2ccc3ccccc3n2)cc1`, the “activity change, negative = inhibition” value was -3.17%. Next, `Cc1ccc(S(=O)(=O)c2ccc(Oc3ccccc3)cc2)cc1`: -13.6%; `O=[N+]([O-])c1ccccc1Nc1cccnc1`: -3.4%. Next, `O=C(NCc1ccccc1)C1CCCN(S(=O)(=O)c2cccc3nsnc23)C1` (stereo unspecified): -0.54%; `Nc1nc(NCc2ccco2)nc(NC2CCCCC2)c1[N+](=O)[O-]`: -2.76%. Next, `Cc1nc2sc3c(NCc4ccco4)ncnc3c2c2c1COC(C)(C)C2`: -16.8%; `CC(C)CCc1c(O)nc(SCC(=O)N2CCCCCC2)[nH]c1=O`: 0.398%; `O=C(O)COc1ccc(/C=N/NC(=O)c2ccccc2Br)cc1`: -6.35%.

`CCCc1cc(=O)oc2cc(C)cc(OCC(=O)NCCCn3ccnc3)c12`: the “activity change, negative = inhibition” value is -7.06%.

On to `O=C(CC(Nc1ccccc1Cl)C(=O)OCC(=O)c1cccs1)c1ccccc1` (stereo unspecified), for which the “activity change, negative = inhibition” value was 20.8%.

With `COc1ccc2oc(=O)c(N3C(=O)c4ccccc4C3=O)cc2c1`, the “activity change, negative = inhibition” value was -15.4%. Next, `COc1cc(C2NC(=O)NC(C)=C2C(=O)OCC2CCCO2)ccc1O` (stereo unspecified): 1.41%. As to `CC1(C)CC(NCc2ccc3c(c2)OCO3)CCO1` (stereo unspecified), the “activity change, negative = inhibition” value is 3.89%.

On to `CCC1CCCCN1C(=O)c1cc2c(=O)n3cccc(C)c3nc2s1` (stereo unspecified), for which the “activity change, negative = inhibition” value is -4.77%. The result for `CN(C)c1ccc(C2Nc3ccccc3C(=O)N2CCCN2CCOCC2)cc1` (stereo unspecified) reads -11.3%; that for `NC(=O)C1CCN(CC(=O)Nc2nc(-c3ccccc3)cs2)CC1`, 1.54%; that for `O=C(c1c(F)cccc1F)N1CCN(c2ccccc2F)CC1`, -12.1%. The result for `Cc1cc(C(=O)NC2CCCN(Cc3ccc(Cl)cc3)C2)n(C)n1` (stereo unspecified) reads 7.47%; that for `O=Cc1ccc(OC(=O)Cc2ccc(F)cc2)cc1`, -3.08%; that for `CC(=NCCc1ccccc1)C1=C(O)CSC1=O`, -2.37%.

Regarding `COc1ccc(CNC(=O)C(=O)c2cn(CC(=O)N3CCOCC3)c3ccccc23)cc1`, the “activity change, negative = inhibition” value is -4.86%. The result for `CC(=O)Nc1ccc(NC(=O)CSc2cn(CC(=O)N3CCOCC3)c3ccccc23)cc1` reads 3.01%; that for `Cc1ccc(N2C(=O)c3ccccc3C2Nc2ccccc2F)nc1` (stereo unspecified), -6.19%; that for `Cc1ccc([N+](=O)[O-])cc1NC(=O)CSc1n[nH]c(-c2cccnc2)n1`, -1.6%. The result for `N#Cc1c(NC(=O)CSc2ncccn2)oc(-c2ccccc2)c1-c1ccccc1` reads 8.77%; that for `CC(C)(C)OC(=O)C1C(=O)CC(C)(O)C(C(=O)OC(C)(C)C)C1c1cccnc1` (stereo unspecified), -6.17%; that for `CCC(=O)N1CCc2cc(S(=O)(=O)NCCC(=O)Nc3ccccc3C)ccc21`, -3.98%. For `Cc1onc(-c2ccccc2)c1C(=O)Nc1sc2c(c1C(N)=O)CCC2`, the “activity change, negative = inhibition” value is -7.58%. For the compound `C/C(CC(=O)Nc1ccc(N(C)C)cc1)=N\NC(=O)Cc1csc(N)n1`, the “activity change, negative = inhibition” value is -0.381%.

`OC(COc1c(F)cc(Br)cc1F)CN1CCN(c2ccc(F)cc2)CC1` (stereo unspecified): the “activity change, negative = inhibition” value is 4.39%. The result for `COc1cccc(NC(=S)N(CCC(C)C)C2CCN(C(C)=O)CC2)c1` reads 7.46%. As to `CCn1c(=O)c(C(=O)Nc2ccccc2F)c(O)c2ccccc21`, the “activity change, negative = inhibition” value is 22.5%. Next, `O=C1CCC(=O)N1CNc1ccccn1`: -21.2%. The result for `Cn1c(C(=O)NN)cc2cc(OCc3ccccc3)ccc21` reads -7.37%; that for `COc1ccc(N2CC(C(=O)Nc3nnc(C4CCCCC4)s3)CC2=O)cc1` (stereo unspecified), -9.73%; that for `COc1ccc2nc(NC(=O)CN3CCOCC3)sc2c1`, -2.22%.

Consider `O=C(c1ccc(F)cc1)N1CCCC(N2CCN(Cc3ccc4c(c3)OCO4)CC2)C1` (stereo unspecified), for which the “activity change, negative = inhibition” value was -4.52%.

In the case of `COc1nc(-c2ccccc2)c2cc(Br)ccc2n1`, the “activity change, negative = inhibition” value was -15.5%.
